Test results: the antibiotic and cytotoxicity screens of Wong et al. (2023)
Among all 39,000 compounds or so, about 1,500 (3.8%) were called active. This excerpt belongs to a sample that is enriched for actives.

Test system: HSkMC (human skeletal muscle cells)
Test: cytotoxicity call (relative viability < 0.9)
Conditions: 10 µM

SMILES | cytotoxicity call
COc1ccc(S(=O)(=O)Nc2ccc3c(c2)C(=O)N([C@@H](C)CO)C[C@H](C)[C@H](CN(C)Cc2ccc(C(F)(F)F)cc2)OCCCC[C@@H](C)O3)cc1 | inactive
C[C@@H]1CN([C@@H](C)CO)C(=O)c2cc(NC(=O)Nc3ccc(C(F)(F)F)cc3)ccc2O[C@H]1CN(C)Cc1ccc(Oc2ccccc2)cc1 | active
Cc1noc(C)c1NC(=O)N(C)C[C@H]1Oc2ccc(NS(=O)(=O)c3cccs3)cc2CC(=O)N([C@@H](C)CO)C[C@@H]1C | inactive
CO[C@@H]1CN(C)C(=O)c2cc(NC(=O)C3CC3)ccc2OC[C@H](C)N(C(=O)C2CCOCC2)C[C@H]1C | inactive
C[C@H](O)C(=O)Nc1c(I)c(C(=O)NC(CO)CO)c(I)c(C(=O)NC(CO)CO)c1I | inactive
COc1ccc(NC(=O)Nc2ccc3c(c2)C(=O)N([C@@H](C)CO)C[C@H](C)[C@H](CN(C)Cc2ccc(C(F)(F)F)cc2)O3)cc1 | inactive
C[C@H](CO)N1C[C@H](C)[C@@H](CN(C)Cc2ccc(-c3ccccc3)cc2)Oc2c(NC(=O)Nc3ccccc3)cccc2C1=O | inactive
C[C@H](CO)N1C[C@H](C)[C@@H](CN(C)Cc2ccc(-c3ccccc3)cc2)Oc2ccc(NC(=O)Nc3ccc(C(F)(F)F)cc3)cc2CC1=O | active
C[C@@H]1CN([C@@H](C)CO)C(=O)c2cccc(NC(=O)Nc3ccccc3)c2O[C@H]1CN(C)Cc1ccc(C(F)(F)F)cc1 | inactive
C[C@H](CO)N1C[C@H](C)[C@@H](CN(C)S(=O)(=O)c2ccc(Cl)cc2)Oc2ccc(NC(=O)Nc3ccc(C(F)(F)F)cc3)cc2CC1=O | inactive
C[C@@H]1CN([C@@H](C)CO)C(=O)Cc2cc(NC(=O)Nc3cccc4ccccc34)ccc2O[C@@H]1CN(C)CC1CCCCC1 | inactive
COc1ccc(NC(=O)Nc2ccc3c(c2)C(=O)N([C@H](C)CO)C[C@@H](C)[C@@H](CN(C)CC2CCCCC2)OCCCC[C@@H](C)O3)cc1 | active
O=C(C[C@H]1CC[C@@H]2[C@H](COC[C@H](O)CN2C(=O)Nc2cccc(Cl)c2)O1)NCCCN1CCOCC1 | inactive
CCOC(=O)[C@H]1C/C=C/C[C@H](C(=O)OCC)C(=O)O[C@H]2[C@@H](OC)O[C@H](CO)[C@@H](OC(=O)Nc3ccccc3)[C@@H]2OC1=O | inactive
CC(C)C#Cc1cnc2c(c1)C(=O)N([C@@H](C)CO)C[C@H](C)[C@H](CN(C)C(=O)c1ccc3c(c1)OCO3)O2 | inactive
C[C@H]1CN([C@@H](C)CO)C(=O)c2cccc(NC(=O)Nc3ccc(C(F)(F)F)cc3)c2O[C@@H]1CN(C)C(=O)Nc1cccc2ccccc12 | active
C[C@@H]1CCCCO[C@@H](CN(C)C(=O)Nc2cccc3ccccc23)[C@@H](C)CN([C@H](C)CO)C(=O)c2cc(NC(=O)C3CCCCC3)ccc2O1 | active
C[C@@H]1CN([C@H](C)CO)C(=O)c2cccc(NC(=O)C3CCOCC3)c2O[C@@H]1CN(C)Cc1ccc2c(c1)OCO2 | inactive
CN1C[C@H](O)COC[C@@H]2O[C@@H](CC(=O)N3CCN(c4ccccc4)CC3)CC[C@H]21 | inactive
C[C@H](CO)N1C[C@H](C)[C@@H](CN(C)Cc2ccc(C(F)(F)F)cc2)OCCCC[C@H](C)Oc2ccc(NS(=O)(=O)c3ccc(Cl)cc3)cc2C1=O | active
C[C@H]1CN([C@@H](C)CO)C(=O)c2cccc(NC(=O)c3ccc(-c4nccs4)cc3)c2O[C@@H]1CN(C)Cc1ccccc1 | inactive
C[C@H](CO)N1C[C@H](C)[C@@H](CN(C)C(=O)CN(C)C)Oc2cc(-c3cncnc3)ccc2S1(=O)=O | inactive

SMILES | cytotoxicity call
C[C@@H]1CCCCO[C@H](CN(C)Cc2ccc(C(F)(F)F)cc2)[C@H](C)CN([C@@H](C)CO)C(=O)c2cc(NC(=O)Nc3ccccc3)ccc2O1 | inactive
C[C@@H]1CN([C@@H](C)CO)S(=O)(=O)c2ccc(C#CC3(O)CCCC3)cc2O[C@@H]1CN(C)C(=O)Nc1cccc(F)c1 | inactive
C[C@@H]1CN([C@H](C)CO)S(=O)(=O)c2ccc(-c3cncnc3)cc2O[C@@H]1CN(C)C(=O)C1CCCCC1 | inactive
O=C(C[C@H]1C[C@H]2c3cc(NS(=O)(=O)c4ccc(F)cc4)ccc3O[C@H]2[C@@H](CO)O1)N1CCCCC1 | inactive
Oc1ccc(O)cc1 | inactive
O=C1OCc2cc(-n3cnnn3)ccc21 | inactive
COc1ccc(S(=O)(=O)Nc2ccc3c(c2)CC(=O)N([C@@H](C)CO)C[C@@H](C)[C@@H](CN(C)Cc2ccncc2)O3)cc1 | inactive
C[C@H](CO)N1C[C@H](C)[C@@H](CN(C)Cc2ccc(C(F)(F)F)cc2)Oc2ccc(NC(=O)Nc3ccccc3)cc2CC1=O | inactive
C/C=C/COc1nc2c(c(=O)n(C)c(=O)n2C)n1C | inactive
C[C@H](CO)N1C[C@H](C)[C@@H](CN(C)Cc2ccc(Oc3ccccc3)cc2)Oc2c(NC(=O)Nc3cccc4ccccc34)cccc2C1=O | active
C[C@@H]1CN([C@H](C)CO)C(=O)c2cc(NC(=O)Cc3ccccc3)ccc2O[C@@H](C)CCCCO[C@@H]1CN(C)Cc1ccc(Cl)c(Cl)c1 | inactive
C[C@H](CO)N1C[C@H](C)[C@H](CN(C)C(=O)Nc2ccc(C(F)(F)F)cc2)OCCCC[C@H](C)Oc2ccc(NC(=O)c3ccccc3)cc2C1=O | inactive
C[C@@H]1CN([C@@H](C)CO)C(=O)Cc2cc(NC(=O)NC3CCCCC3)ccc2O[C@@H]1CN(C)C(=O)Nc1cccc2ccccc12 | inactive
C[C@H](CO)N1C[C@H](C)[C@H](CN(C)S(=O)(=O)c2ccccc2)Oc2c(NC(=O)C3CCOCC3)cccc2C1=O | inactive
Cc1noc(C)c1NC(=O)N(C)C[C@H]1OCCCC[C@@H](C)Oc2ccc(NS(=O)(=O)c3cccs3)cc2C(=O)N([C@@H](C)CO)C[C@H]1C | inactive
CC(C)(C(=O)O)c1ccc([C@@H](O)CCCN2CCC(C(O)(c3ccccc3)c3ccccc3)CC2)cc1 | inactive
CC(C)=CCc1c(O)cc2oc(C)cc(=O)c2c1O | inactive
COc1ccc(NC(=O)N(C)C[C@@H]2Oc3c(NC(=O)Nc4cccc5ccccc45)cccc3C(=O)N([C@H](C)CO)C[C@H]2C)cc1 | inactive
COc1ccccc1-c1ccc2c(c1)O[C@@H](CN(C)CC1CCOCC1)[C@@H](C)CN([C@@H](C)CO)S2(=O)=O | inactive
C[C@@H]1CCCCO[C@@H](CN(C)Cc2ccc(Cl)c(Cl)c2)[C@H](C)CN([C@H](C)CO)C(=O)c2cc(NC(=O)NC3CCCCC3)ccc2O1 | inactive
O=C(O)c1ccccc1-c1c2cc(I)c(=O)c(I)c-2oc2c(I)c(O)c(I)cc12 | active
C[C@@H]1CN([C@@H](C)CO)C(=O)c2cccc(NC(=O)Nc3ccc(C(F)(F)F)cc3)c2O[C@@H]1CN(C)C(=O)Nc1cccc2ccccc12 | active

SMILES | cytotoxicity call
C[C@H](CO)N1C[C@H](C)[C@@H](CN(C)C(=O)Nc2cccc3ccccc23)OCCCC[C@H](C)Oc2ccc(NC(=O)NC3CCCCC3)cc2C1=O | active
C[C@H]1CN([C@@H](C)CO)C(=O)c2cc(C#Cc3ccccc3F)cnc2O[C@@H]1CN(C)S(=O)(=O)c1ccccc1F | inactive
C[C@@H]1CN([C@H](C)CO)C(=O)c2cc(N(C)C)ccc2O[C@@H](C)CCCCO[C@H]1CN(C)C(=O)Nc1ccc(C(F)(F)F)cc1 | inactive
C[C@@H]1CN([C@@H](C)CO)C(=O)c2cccc(NC(=O)Nc3ccccc3)c2O[C@@H]1CN(C)C(=O)Nc1cccc2ccccc12 | active
Nc1ncn([C@@H]2C[C@H](O)[C@@H](CO)O2)c(=O)n1 | inactive
O=C(N[C@H]1CC=CC[C@H](CC(=O)N(CCO)Cc2ccccc2)C(=O)N[C@H](Cc2ccccc2)COC1=O)OCC1c2ccccc2-c2ccccc21 | inactive
C[C@@H]1CN([C@H](C)CO)C(=O)c2cc(NC(=O)Nc3ccc(F)cc3)ccc2O[C@@H](C)CCCCO[C@H]1CN(C)Cc1ccc(C(F)(F)F)cc1 | active
COc1cc2c(cc1OC)CN(C(=O)[C@H]1[C@@H]3C(=O)O[C@@H](c4ccccc4)[C@@H](c4ccccc4)N3[C@@H](c3ccc(O)cc3)[C@]13C(=O)Nc1ccccc13)CC2 | inactive
O=C1OC(c2cc(I)c(O)c(I)c2)(c2cc(I)c(O)c(I)c2)c2ccccc21 | inactive
CC(C)(C)[S@](=O)N1Cc2cc(C(=O)N3CCCCC3)nc(-c3cccc(C4=CCCC4)c3)c2[C@@H]1CCO | inactive
COc1ccc(S(=O)(=O)N(C)C[C@@H]2Oc3ncc(C#CC(C)(C)O)cc3C(=O)N([C@H](C)CO)C[C@@H]2C)cc1 | inactive
C[C@@H]1CN([C@@H](C)CO)C(=O)Cc2cc(NC(=O)Nc3cccc4ccccc34)ccc2O[C@@H]1CN(C)S(=O)(=O)c1cccs1 | inactive
Cc1ccccc1S(=O)(=O)N(C)C[C@@H]1Oc2ccc(NC(=O)Nc3ccc(Cl)c(Cl)c3)cc2CC(=O)N([C@@H](C)CO)C[C@@H]1C | active
C[C@H](CO)N1C[C@H](C)[C@@H](CN(C)C(=O)Nc2ccc3c(c2)OCO3)Oc2ccc(NC(=O)CCN3CCOCC3)cc2C1=O | inactive
C[C@@H]1CN([C@@H](C)CO)C(=O)c2cccc(NC(=O)Nc3ccc4c(c3)OCO4)c2O[C@H]1CN(C)Cc1ccc(C(F)(F)F)cc1 | active
C[C@@H]1CCCCO[C@H](CN(C)C)[C@H](C)CN([C@@H](C)CO)C(=O)c2cc(NC(=O)Nc3cccc4ccccc34)ccc2O1 | inactive
CC(/C=C/C(=O)NO)=C\c1ccccc1OC[C@@H]1[C@H]2C[C@H]3c4[nH]c5ccccc5c4CCN3C[C@@H]2CC[C@@H]1O | inactive
C[C@@H]1CN([C@H](C)CO)C(=O)c2cc(NC(=O)Nc3ccc(C(F)(F)F)cc3)ccc2O[C@@H](C)CCCCO[C@H]1CN(C)S(=O)(=O)c1ccc(Cl)cc1 | inactive
O=C1c2ccccc2C(=O)c2c1ccc(O)c2O | inactive
c1ccc(-c2nn(-c3ccccc3)c3c2cnc2ccccc23)cc1 | inactive
C[C@@H]1CCCCO[C@@H](CN(C)C(=O)Nc2ccc(C(F)(F)F)cc2)[C@@H](C)CN([C@H](C)CO)C(=O)c2cc(NC(=O)Cc3ccccc3)ccc2O1 | inactive
